This passage reports growth inhibition results from PubChem BioAssay (NCI).

The nature of assay [1]: NCI Yeast Anticancer Drug Screen. Data for the rad50 strain (AID 155).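 Note: 0% = growth of vehicle-only cultures of the same strain.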 As to conditions: S. cerevisiae rad50 strain growth inhibition; at 50.0 µM; stronger effect = higher value. Put shortly:
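Vehicle-treated cultures provide the reference for the growth inhibition reported for compound-exposed, repair-deficient yeast.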

Assay [2] in a line: NCI Yeast Anticancer Drug Screen. Data for the mec2-1 strain (AID 157). The conditions noted are these: S. cerevisiae mec2-1 strain, at 50.0 µM, stronger effect = higher value. The method in brief: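 Using mec2-1 yeast: add compound, measure growth, express inhibition versus vehicle-treated cultures.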
The nature of assay [3]: NCI Yeast Anticancer Drug Screen. Data for the sgs1 mgt1 strain (AID 161).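 Note: 0% = growth of cultures given vehicle only.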 As to conditions: S. cerevisiae sgs1 mgt1 strain, at 50.0 µM, stronger effect = higher value. Put shortly:
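This yeast growth screen uses a strain with defined DNA-repair lesions; compound-treated growth is compared with vehicle-treated growth.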

Assay [4] can be described thus: NCI Yeast Anticancer Drug Screen. Data for the cln2 rad14 strain (AID 165).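 Note: 0% = growth equal to vehicle treated cultures.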 As to conditions: S. cerevisiae cln2 rad14 strain, at 50.0 µM, stronger effect = higher value. Put shortly: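 Yeast strain cln2 rad14, bearing defects in cell cycle control and DNA repair, serves as the test system; values reflect growth inhibition compared with vehicle.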
A short description of assay [5]: NCI Yeast Anticancer Drug Screen. Data for the bub3 strain (AID 167). The conditions noted are these: S. cerevisiae bub3 mutant strain, at 50.0 µM, stronger effect = higher value. Put shortly: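 Mutant yeast screening strain plus compound; vehicle-treated cultures serve as the 0% inhibition reference.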
Assay [6] is described as follows: NCI Yeast Anticancer Drug Screen. Data for the mlh1 rad18 strain (AID 175). The conditions noted are these: S. cerevisiae mlh1 rad18 strain growth inhibition; at 50.0 µM; stronger effect = higher value. Put shortly: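 Steps: expose repair-defective yeast to compound; measure growth; express inhibition against vehicle-treated controls.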

About 79,000 compounds went through this panel and 15% of them were active in at least one assay; those are over-represented in the sample as a whole. Values without a mark were called inactive. Activity calls are given as the source filed them. Cut-off read from the data, not from the text of the source: active = growth inhibition above about 70%; inactive = the rest.

On to `CC(=O)OC1C[C@@](C)(O)[C@@]23O[C@@H]2[C@@H]2O[C@]2(C)C3C2OC(=O)C(C)[C@H]12` (stereo partly specified), for which the growth inhibition in assay [1] is -0.25%; in assay [2], -20.9%; in assay [3] it was -6.85%; in assay [4], 7.55%; in assay [5], -6.3%; in assay [6], -9.6%.
Regarding `N=C1/C(=C/c2ccco2)C(=O)N=C2SC=NN12`, the growth inhibition in assay [1] was 7.75%; in assay [2], 19.1%; in assay [3], 13.2%; in assay [4], -9.6%; in assay [5], -5.6%; in assay [6] it was 20.9%.
For the compound `CCC1COS(=O)(=O)CS(=O)(=O)O1` (stereo unspecified), the growth inhibition was -27.6% in assay [1]; -16.2% in assay [2]; -3.35% in assay [3]; -40.9% in assay [4]; 11.8% in assay [5]; 3.1% in assay [6].
On to `Cc1cc(S(=O)(=O)O)cc(Cl)c1N`, for which the growth inhibition is -11.3% in assay [1]; -27.9% in assay [2]; -0.85% in assay [3]; -0.5% in assay [4]; -23.8% in assay [5]; -9.4% in assay [6].
Regarding `CC(C)CN(CC(C)C)C(=O)c1ccc([N+](=O)[O-])cc1`, the growth inhibition in assay [1] was -7.3%; in assay [2], 22.8%; in assay [3] it was 16.9%; in assay [4], -26.2%; in assay [5], 38.1%; in assay [6], 20.9%.
As to `CC(O)CN(CC(C)O)S(=O)(=O)c1ccc(N)cc1` (stereo unspecified), the growth inhibition in assay [1] was -9.15%; in assay [2], -14.2%; in assay [3] it was -0.45%; in assay [4], -9.3%; in assay [5], 13.8%; in assay [6] it was -2%.
As to `O=c1oc2ccc3ccccc3c2c(-c2ccc(O)cc2)c1-c1ccccc1`, the growth inhibition in assay [1] was 98.7% (active); in assay [2] it was 98.5% (active); in assay [3] it was 98.9% (active); in assay [4] it was 97.2% (active); in assay [5], 98.2% (active); in assay [6], 98.7% (active).
With `OCCCNc1ncnc2[nH]ncc12`, the growth inhibition is 7.7% in assay [1]; 16.1% in assay [2]; 11.6% in assay [3]; 59% in assay [4]; -4.9% in assay [5]; 13.4% in assay [6].
As for `COC1OC(=O)c2ccccc21` (stereo unspecified), the growth inhibition was 12.2% in assay [1]; -16.2% in assay [2]; -2.1% in assay [3]; -0.7% in assay [4]; -2.45% in assay [5]; 12.8% in assay [6].
`CC(=O)OC1=C(C)C2=C3OC(=O)C(C)=C3CC[C@@]2(C)CC1`: the growth inhibition is 3.7% in assay [1]; 1.2% in assay [2]; 6.85% in assay [3]; 19.4% in assay [4]; 25% in assay [5]; 6.95% in assay [6].
In the case of `O=C1OC(=O)C2C1N=NC2(c1ccccc1)c1ccccc1` (stereo unspecified), the growth inhibition in assay [1] is 47.3%; in assay [2] it was 26%; in assay [3] it was 22.1%; in assay [4], -19.3%; in assay [5] it was -1.15%; in assay [6], 39.8%.
For `CC1(C)COC(=O)/C1=C/C#N`, the growth inhibition is 5.1% in assay [1]; 2.6% in assay [2]; -1.5% in assay [3]; -38.5% in assay [4]; -12.4% in assay [5]; 12.3% in assay [6].
For the compound `CC(=O)N(C)c1ccc(N=CN(C)C)cc1`, the growth inhibition in assay [1] is -80.3%; in assay [2] it was -27.5%; in assay [3] it was -34.3%; in assay [4], -11.8%; in assay [5], 2.9%; in assay [6], -27.9%.
As for `CCS(=O)(=O)CCNC(=O)NS(=O)(=O)c1ccc(C)cc1`, the growth inhibition in assay [1] is -2.2%; in assay [2], -7.85%; in assay [3] it was -11.8%; in assay [4] it was -1.2%; in assay [5] it was 7.7%; in assay [6] it was 0.9%.
As to `COc1ccc(-c2onc3ccc(Cl)cc23)cc1`, the growth inhibition in assay [1] is -9.1%; in assay [2] it was 4.1%; in assay [3], 17.4%; in assay [4], -63.5%; in assay [5] it was 7.35%; in assay [6], 21.4%.
For `Cc1nc(Nc2ccc(Cl)c(Cl)c2)sc1C(=O)/C=C/c1ccc2c(c1)OCO2`, the growth inhibition in assay [1] is 39.5%; in assay [2], 23.1%; in assay [3] it was 13.6%; in assay [4], -2.2%; in assay [5] it was -7.75%; in assay [6], 38.3%.
For `O=C(O)CC1CCCc2ccccc2C1=O` (stereo unspecified), the growth inhibition is 34.3% in assay [1]; 46.3% in assay [2]; 18.1% in assay [3]; 25.9% in assay [4]; 48.5% in assay [5]; 17.9% in assay [6].
On to `CC1CCC(C(C)(C)c2ccccc2)C(=O)C1` (stereo unspecified), for which the growth inhibition in assay [1] was 12.1%; in assay [2] it was -17.6%; in assay [3], -9.4%; in assay [4], 19.4%; in assay [5], -19%; in assay [6], 15.4%.
Consider `Cc1nc2ccccc2c(=O)n1/N=C\c1ccc2c(c1)CCC2`, for which the growth inhibition in assay [1] was -1.7%; in assay [2], -5.5%; in assay [3], 15.8%; in assay [4], 18.2%; in assay [5] it was 23%; in assay [6] it was 29.1%.
As for `O=C(Nc1ccccc1)OC1C=CC2CCC1C2` (stereo unspecified), the growth inhibition in assay [1] is 7.75%; in assay [2], 3.35%; in assay [3], 38.6%; in assay [4], 12.8%; in assay [5], 17.8%; in assay [6], 58.3%.
For the compound `CCOC(OC(C)=O)[C@@H]1C=C[C@H](C)N(c2ccc([N+](=O)[O-])cc2)O1` (stereo partly specified), the growth inhibition in assay [1] was 25.4%; in assay [2] it was 13.9%; in assay [3], 39.5%; in assay [4], 18.1%; in assay [5] it was 42.6%; in assay [6] it was 32.8%.
